Source: PubChem BioAssay (National Center for Advancing Translational Sciences (NCATS))
AmpC inh detg = blocks E. coli AmpC beta-lactamase in detergent assay | P00811 | AmpC hydrolysis of nitrocefin, absorbance 480 nm, 0.01% Triton | Potency, µM (top dose mostly 114 µM), for the others: top-dose activity change, negative = inhibition, usual class: inhibitors | 370,000 compounds, 0.041% hits | AID 485294;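 further: 0% = no-compound wells and -100% = no-enzyme wells; nearly all actives have a fitted effect of over 25% in size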
Target sequence (P00811 whole entry, looked up): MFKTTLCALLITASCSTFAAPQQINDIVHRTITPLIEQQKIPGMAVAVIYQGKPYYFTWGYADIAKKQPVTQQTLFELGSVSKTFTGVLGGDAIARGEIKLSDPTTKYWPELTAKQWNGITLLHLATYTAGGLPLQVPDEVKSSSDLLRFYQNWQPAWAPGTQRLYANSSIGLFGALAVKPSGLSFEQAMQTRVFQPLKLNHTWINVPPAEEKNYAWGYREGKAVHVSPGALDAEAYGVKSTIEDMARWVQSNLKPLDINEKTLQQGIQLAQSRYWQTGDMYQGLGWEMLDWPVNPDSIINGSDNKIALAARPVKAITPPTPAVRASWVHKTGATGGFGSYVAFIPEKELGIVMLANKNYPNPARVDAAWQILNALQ
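AmpC (5.3 nM in the dispensed reagent) in 20 mM phosphate pH 7.0 with 0.01% (detergent screen) or 0.0001% Triton X-100 was preincubated with compounds for 15 min at room temperature. Nitrocefin was then added from an 800 uM solution, and hydrolysis was followed at 480 nm.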
RE007 growth inh = less growth of the S. pombe RE007 Vpr strain. S. pombe RE007 Vpr strain, BacTiter-Glo ATP luminescence, 24 h. Potency, µM (titrated, usually from 92.2 µM), for inactives: top-dose activity change, negative = less growth, most hits filed as inhibitors. 360,000 compounds, 0.21% hits. AID 651644; active means well fitted falling curve with a large enough effect; inconclusive means small, poorly fitted or top-dose-only effect; inactive means no such curve, though single readings can be large or run the other way; further: nearly all actives have a fitted effect of over 50% in size
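Fission yeast strain RE007, carrying one chromosomally integrated HIV-1 vpr copy, was seeded at OD 0.01 in PMG+AL medium with 23 nL pinned compound. After 24 h at 30 °C and 99% humidity, viability was read by BacTiter-Glo luminescence.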
AmpC inh no detg = blocks E. coli AmpC beta-lactamase in detergent-free assay | P00811 | AmpC nitrocefin hydrolysis, absorbance 480 nm, 0.0001% Triton | Potency, µM (doses to about 57.1 µM), inactives show top-dose activity change, negative = inhibition, usual class: inhibitors | 330,000 compounds, 0.52% hits;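 further: plate controls were no compound for no effect and no enzyme for full effect; nearly all actives have a fitted effect of over 20% in size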
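20 mM phosphate pH 7.0 + 0.01% (detergent screen) or 0.0001% Triton X-100; 5.3 nM AmpC reagent; cpd preinc 15 min RT; nitrocefin (800 uM stock) to start; A480 q20 s × 4 min; Activity was normalised to no-enzyme and no-compound control wells.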
AMA1 RON2 block = inhibitors of Plasmodium falciparum AMA1-RON2 interaction; AlphaScreen AMA1-biotinylated RON2 peptide binding; Potency, µM (doses to about 58.2 µM), for inactives: at the top dose activity change, negative = inhibition, hits mostly inhibitors; 360,000 compounds, 0.2% hits; AID 720542;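 further: 0% = vehicle wells and -100% = peptide control; nearly all actives have a fitted effect of over 45% in size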
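AMA1 (3D7) with his tag at 25 nM final met compounds first, then biotinylated RON2 peptide at 25 nM; detection used donor plus acceptor beads, 10 µg/mL apiece, read by AlphaScreen after 30 min at room temperature.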
Sm TGR inh = inhibitors of Schistosoma mansoni thioredoxin glutathione reductase | 360,000 compounds, 3% hits | Potency, µM (series often up to 114 µM), for inactives: top-dose activity change, negative = inhibition, hits mostly inhibitors | purified TGR, DTNB reduction, TNB absorbance 405 nm; further: nearly all actives have a fitted effect of over 60% in size
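Kinetic colorimetric format: TGR-catalysed, NADPH-driven DTNB reduction monitored via TNB absorbance. Enzyme dispensed at 20 nM; compound exposure 15 min at room temperature before reaction start.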
An asterisk follows results filed as active; ? = inconclusive; · = no result given; [ ] = dose if it differs, or a comment. Shown are actives, neighbours in structure and some others; about 3.2% of the full set was active somewhere. Unless noted, the call rests on the fitted dose curve; in most records, active means well fitted curve in the direction sought with a large enough effect; inconclusive means small, poorly fitted or top-dose-only effect, or another doubt; inactive means no such curve, though single readings can be large; an effect the other way counts as inactive or inconclusive. Unless noted, on the % scale 0 is the no-effect control and ±100 the full control effect; potency means the concentration at half of the fitted maximal effect.

SMILES	AmpC inh detg	RE007 growth inh	AmpC inh no detg	AMA1 RON2 block	Sm TGR inh
Cc1ccccc1NC(=O)CCn1nc(-c2ccc(Cl)cc2)c2ccccc2c1=O	2%	·	·	·	6%
COc1ccccc1NC(=O)c1c(NC(=O)c2ccco2)sc2c1CCC2	-11%	-3%	-35%	8%	?
Cc1cc(C)cc(OC(=O)c2cc(-c3ccc(Cl)cc3)on2)c1	25%	·	·	·	6%
Clc1ccc(C2=CC(c3ccco3)n3ncnc3N2)cc1 (stereo not given)	1%	-22%	-23%	-14%	50µM*
CCCNC(=O)c1cnc2c(-c3ccc(OCC)c(OCC)c3)c(C)nn2c1-c1ccccc1	25%	·	·	·	-6%
CCOC(=O)c1c(C)oc2c1c(C(c1ccccc1)N1CCOCC1)c(O)c1ccccc12 (stereo not given)	3%	?	-35%	-13%	10µM*
CCOC(=O)c1ccc(NC(=O)CSc2ccc3ccccc3n2)cc1	-4%	·	·	·	8%
Clc1ccc2c(c1)-n1cc(-c3ccccc3)nc1CO2	-6%	·	·	·	-9%
COc1cc(/C=C2/NC(=O)N(Cc3ccccc3F)C2=O)cc(OC)c1O	4%	6%	-33%	-7%	14µM*
COc1ccc(CNC(=O)c2nc(S(=O)(=O)Cc3ccccc3)ncc2Cl)cc1	?	-7%	10%	9%	2.5µM*
Cc1ccc(-c2cc(-c3ccco3)c(C#N)c(=O)[nH]2)cc1	-1%	-2%	-48%	4%	2.2µM*
Cc1cccc(-n2c(C)nc3cc(C(=O)NCCC4=CCCCC4)ccc32)c1	12%	·	·	·	-6%
CCOC(=O)C1=C(CS(=O)(=O)c2ccc(F)cc2)NC(=O)NC1c1ccc(OCC)c(OC)c1 (stereo not given)	-17%	·	·	·	-1%
COC(=O)CCc1ccc(O)cc1	-7%	-1%	-4%	3%	-10%
c1coc(C2Nc3ccccc3-c3nc4ccccc4n32)c1 (stereo not given)	-11%	7%	35µM*	56%	38%
COc1ccc(CCNC(=O)C(=O)NCC(c2cccnc2)N2CCN(c3ccccc3)CC2)cc1 (stereo not given)	2%	·	·	·	-5%
O=C(O)C1=CC(=C(c2ccc(O)c(C(=O)O)c2)c2ccc(O)c(C(=O)O)c2)C=CC1=O	8.9µM*	·	8.9µM*	·	-36%
CN1c2ccccc2C(C)(C)C12CCCC(=O)N2 (stereo not given)	-15%	-9%	-27%	0%	20µM*
COc1cccc(-c2nc(CS(=O)CC(=O)NCCCOC(C)C)c(C)o2)c1 (stereo not given)	4%	-5%	29%	3%	25µM*
COc1ccc(CNC(=O)c2ccc(Cn3cc(Br)cn3)o2)cc1	1%	24%	-6%	0%	?
COc1ccc(OC)c2sc(NC(=O)c3ccc(S(=O)(=O)N4CCOCC4)cc3)nc12	?	4%	7.1µM*	-4%	3%
CC(=O)NN1C(=O)/C(=C/c2ccc(Br)o2)SC1=S	-14%	0%	-17%	32µM*	25µM*
c1cc(N2CCCCC2)nc(N2CCCCC2)n1	·	-10%	·	-2%	·
CCC(=O)N1CCc2cc(S(=O)(=O)NCCC(=O)Nc3ccc(OC)c(OC)c3)ccc21	3%	·	·	·	2%
Cc1cc(Cl)ccc1NC(=O)CSc1nnc(Cc2cccs2)n1Cc1ccco1	?	16%	-29%	-10%	20µM*
O=c1c(-c2ccco2)[n+]([O-])c2ccccc2n1OCc1ccccn1	-2%	-13%	-7%	10%	18µM*
NCC(O)c1cc(O)c(O)cc1F (stereo not given)	?	0%[18.4 µM]	-10%	?	45µM*
CCOC(=O)c1c(-c2ccc(C)o2)csc1NC(=O)COC(=O)c1cccs1	-12%	-3%	-52%	0%	14µM*
CCSc1nc2c([nH]c3ccccc32)c(=O)n1-c1cccc(OC)c1	-3%	·	·	·	4%
Cc1ccc(S(=O)(=O)NCCSc2nnnn2-c2ccc(C(N)=O)cc2)cc1	?	-10%	10µM*	1%	-3%
